# Screens deposited in PubChem by National Center for Advancing Translational Sciences (NCATS).
# TDP1 cell noCPT = qHTS for Inhibitors of human tyrosyl-DNA phosphodiesterase 1 (TDP1): qHTS in cells in absence of CPT. DT40 Tdp1-/- hTDP1 cells, no CPT, ATP luminescence, 48 h. Potency, µM (doses to about 46.2 µM), for inactives: at the highest dose activity change, negative = growth inhibition, most hits filed as inhibitors. hit rate 15% among 420,000. AID 686978, 2013; also: potency is read from the fitted curve at half-maximal effect; nearly all actives have a fitted effect of over 55% in size
#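 Camptothecin absent (DMSO only). Human TDP1-complemented DT40 knockout cells, 400 cells/well, 37 °C for minimum 48 hr; ATP measured via CellTiter-Glo, 30 min dark incubation, luminescence.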
# uPA surface inh = qHTS for Inhibitors of Cell Surface uPA Generation; cell surface uPA generation assay, qHTS; Potency, µM (highest dose often 38.3 µM), without a hit: at the top dose activity change, negative = inhibition, actives largely listed as inhibitors; hit rate 0.31% among 330,000; active = well fitted inhibition curve with a large enough effect; inconclusive = small, poorly fitted or top-dose-only effect; inactive = no such curve, though single readings can be large or run the other way; tested in mouse RAW 264.7 cells; also: potency is read from the fitted curve at half-maximal effect; nearly all actives have a fitted effect of over 55% in size
# IL1B secr inh = qHTS for Inhibitors of Inflammasome Signaling: IL-1-beta AlphaLISA Primary Screen. THP-1 LPS/ATP IL-1B secretion, AlphaLISA, 16 h; stronger effect = lower value. activity change, % at 57.5 µM. hit rate 4.7% among 360,000. AID 743279, 2014; in the data active = activity change below about -50%; inconclusive = mostly about -30% to -49%
#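 Secreted IL-1B measured by AlphaLISA bead assay after 16 h compound exposure of THP-1 cells; compounds (final up to 57.5 uM) added 1 h before LPS (250 ng/mL) and ATP (1.25 mM) stimulation; lower signal means less secretion.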
# DT40 TDP1 CPT = qHTS for Inhibitors of human tyrosyl-DNA phosphodiesterase 1 (TDP1): qHTS in cells in presence of CPT; chicken DT40 Tdp1-/-;hTDP1 cells + 20 nM CPT, ATP luminescence, 48 h; Potency, µM (series often up to 46.2 µM), without a hit: at the top dose activity change, negative = growth inhibition, usual class: inhibitors; hit rate 12% among 420,000; AID 686979, 2013; also: potency is read from the fitted curve at half-maximal effect; nearly all actives have a fitted effect of over 55% in size
#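 Chicken DT40 Tdp1-/- cells complemented with human TDP1, 400 cells/well, exposed to compounds plus 20 nM camptothecin for at least 48 h at 37 C; viability read as ATP content by CellTiter-Glo luminescence.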
# HT1080NT lethal = qHTS for induction of synthetic lethality in tumor cells producing 2HG: qHTS for the HT-1080-NT fibrosarcoma cell line; Potency, µM (doses to about 46.1 µM), for the others: at the top dose activity, negative = less viability, hits mostly cytotoxic; HT-1080-NT fibrosarcoma viability, CellTiter-Glo ATP luminescence, 48 h; AID 686970, 2013; hit rate 1.6% among 360,000;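 also: NT is the 2HG producing partner of a matched IDH1 knockdown line; potency is read from the fitted curve at half-maximal effect; 0% = DMSO-treated cells and -100% = media-only wells without cells; nearly all actives have a fitted effect of over 55% in size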
#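 Viability by CellTiter-Glo luminescence after 48 h compound exposure at 37C of HT-1080-NT cells (750/well, RPMI, 5% FBS). % activity scaled between DMSO wells and medium-only wells, then curve-fitted and categorized by curve class.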
# HT1080 IDH1KD tx = qHTS for induction of synthetic lethality in tumor cells producing 2HG: qHTS for the HT-1080-IDH1KD cell line; hit rate 2% among 360,000; Potency, µM (doses to about 46.1 µM), for the others: at the highest dose activity, negative = toxicity, usual class: cytotoxic; HT-1080 IDH1 knockdown viability, ATP luminescence, 48 h;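 also: potency is read from the fitted curve at half-maximal effect; 0% = DMSO wells and -100% = cell-free medium wells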
#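 CellTiter-Glo luminescence after 48 h compound exposure at 37 degrees C of IDH1-knockdown HT-1080 cells in 5% FBS RPMI. %Activity scaled between DMSO wells and cell-free media wells, with curves fitted and assigned curve classes.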
# * marks the source's active call; other numbers are inactive results; ? = inconclusive; . = not tested or not shown; [ ] = another dose, or the depositor's remark. A selection: hits, their analogues and other compounds. The true share with any hit is near 19%. Unless noted, calls follow the shape of the dose curve; as a rule, active = well fitted curve in the direction sought with a large enough effect; inconclusive = small, poorly fitted or top-dose-only effect, or another doubt; inactive = no such curve, though single readings can be large; an effect the other way counts as inactive or inconclusive. Unless noted, % is scaled to controls: 0 for no effect and ±100 for the full control effect.
SMILES,TDP1 cell noCPT,uPA surface inh,IL1B secr inh,DT40 TDP1 CPT,HT1080NT lethal,HT1080 IDH1KD tx
CCOC(=O)C1CCN(C(=O)c2ccc(Cl)c(S(=O)(=O)N3CCCC3)c2)CC1,-30.0%,-0.1%,11.2,-26.9%,3.3%,9.2%
O=C(Nc1ccc(S(=O)(=O)N2CCN(Cc3ccccc3)CC2)cc1)c1cnccn1,5.17µM*,0.1%,0.0,9.2µM*,-6.2%,-12.7%
Cc1ccc2c(c1)N(CCC(=O)NC1CCCCC1C)C(=O)CO2 (configuration not stated),1.1%,0.4%,13.1,-0.8%,10.5%,18.4%
COc1ccc(OC)c(Nc2nc(-c3sc(N)nc3C)cs2)c1,25.9µM*,-5.9%,?,?,?,-6.8%
CC1CCc2cc(F)cc3c2N1C(=O)C(C(=O)Nc1cnccn1)C3=O (configuration not stated),0.794µM*,.,.,1µM*,.,.
Cc1nc(NC(=O)c2ccccc2)sc1-c1csc(Nc2ccc(C(=O)O)cc2)n1,11.6µM*,2.4%,?,20.6µM*,-17.8%,5.9%
COc1cccc(N(CC(=O)Nc2cccc(C(C)=O)c2)S(C)(=O)=O)c1,-23.8%,2.1%,-7.2,-16.0%,5.0%,2.7%
Cc1ccc2nc(-c3ccc(Br)cc3)cc(C(=O)NCC3CCCO3)c2c1 (configuration not stated),14.6µM*,.,-15.7,14.6µM*,11.6%,10.0%
COc1ccc(OCCOC(=O)CNC(=O)c2ccc(Cl)cc2Cl)cc1,-4.4%,0.8%,7.8,-18.1%,-4.1%,-0.9%
Cc1ccc(C(=O)C(C(=O)/C=C/c2ccccc2)=C2SCCCS2)cc1,4.61µM*,-15.4%,-111.4*,5.8µM*,11.6µM*,10.3µM*
CCN(CC)CCCNc1nc(-n2nc(C)cc2C)nc2sc3c(c12)CC(C)(C)OC3,?,-8.6%,-57.0*,?,?,?
NC1CCN(c2nc3c(cc2F)c(=O)c(C(=O)O)cn3-c2ccc(F)cc2F)C1 (configuration not stated),8.2µM*,7.1%,-24.7,16.4µM*,?,-14.6%
CCCN1CCN(CCCNC(=O)c2ccc3c(=O)n(CCc4ccccc4)c(=O)[nH]c3c2)CC1,?,1.0%,12.1,?,4.6%,5.9%
CCOC(=O)N1CCN(C(=O)CSCC(=O)Nc2nc(-c3ccc(-c4ccccc4)cc3)cs2)CC1,3.26µM*,?,27.1,3.26µM*,?,?
O=C1C(Cl)=C(Nc2cccc(O)c2)C(=O)N1Cc1ccccc1,?,-9.4%,-98.2*,23.1µM*,?,?
CC1Cc2ccccc2N1C(=O)Cn1cc(C(F)(F)F)ccc1=O (configuration not stated),?,.,-5.1,-6.6%,-0.7%,3.0%
O=C(NCc1ccc2c(c1)CCN2C(=O)c1ccncc1)c1ccccc1Cl,?,.,.,-26.2%,.,.
COc1ccc(-n2cc(CN[C@H]3CCCCNC3=O)c(-c3cccc(F)c3)n2)cc1,5.8µM*,-3.1%,?,5.8µM*,-14.9%,-1.4%
O=C(NCCCc1ccccc1)c1cc(COc2ccc(F)cc2Cl)on1,?,2.3%,?,20.6µM*,-3.5%,-6.6%
CN1CCC(N2CCN(C3CN(Cc4cn(Cc5ccc(F)cc5)nn4)S(=O)(=O)C3)CC2)CC1 (configuration not stated),-15.8%,.,2.6,-6.9%,13.6%,4.6%
CC1CCCN(c2nc(-c3cccnc3)nc3scc(-c4ccccc4)c23)C1 (configuration not stated),18.4µM*,1.4%,-60.9*,?,1.4%,-17.7%
COc1ccc(C(C)=O)cc1CN1C(=O)C(Cc2ccccc2)ON=C1c1ncccc1C (configuration not stated),?,.,-25.1,20.6µM*,0.7%,15.2%
CC1=C(C(=O)Nc2ccc(C)cc2C)C(CC(C)C)n2nc(SCc3ccccc3C)nc2N1 (configuration not stated),11.6µM*,.,.,10.3µM*,.,.
COCc1c(C(=O)N2CCC(N3CCCCC3)CC2)cnn1-c1ncc(C)c(-c2cccs2)n1,-7.0%,.,.,9.8%[9.04 µM],.,.
C/C(N=Nc1nc2ccccc2s1)=N\Nc1ccccc1O,2.59µM*,3.5%,121.6,9.2µM*,13µM*,14.6µM*
